In the supplement of paper PMC13380429:

Test system: Vero E6 infected with SARS-CoV-2
Experiment: inhibition of SARS-CoV-2 cytopathic effect; higher = more antiviral protection, active = above 15
Conditions: 48 h

Measured: inhibition of SARS-CoV-2 cytopathic effect

Cc1occc(=O)c1[O-].Cc1occc(=O)c1[O-].[O]=[V+2] [bis(maltolato)oxovanadium(IV)]
inactive: 1 nM 1.28% | 8.33 nM 1.37% | 100 nM 0.44% | 833.33 nM -2.57% | 10000 nM -1.02%

CCCCCCCC/C=C/C(=O)O [trans-2-undecenoic-acid]
inactive: 1 nM 0.16% | 8.33 nM -0.12% | 100 nM 1.42% | 833.33 nM 1.97% | 10000 nM 1.5%

CC(C)(O)CC(=O)O [beta-hydroxy-beta-methylbutyrate]
inactive: 1 nM 3.1% | 8.33 nM -2.04% | 100 nM -6.91% | 833.33 nM -3.9% | 10000 nM -3.42%

Cc1ncc(OC[C@@]2(c3cccc(F)c3)C[C@H]2C(=O)Nc2ccc(F)cn2)c(C)n1 [lemborexant]
inactive: 1 nM -1.6% | 8.33 nM -1.02% | 100 nM -1.75% | 833.33 nM -4.61% | 10000 nM -1.06%

CCCCCCCCCCC(CO)CCCCCCCC (stereo not given) [2-octyldodecan-1-ol]
inactive: 1 nM 1.79% | 8.33 nM -0.7% | 100 nM 0.48% | 833.33 nM 0.76% | 10000 nM 0.34%

C[N+](C)(C)CCCCCC[N+](C)(C)C [hexamethonium]
inactive: 1 nM -0.33% | 8.33 nM 1.65% | 100 nM 0.44% | 833.33 nM -0.93% | 10000 nM -1.17%

CC(C)n1nnc2cc(C(=O)O)ccc21
inactive: 1 nM 2.69% | 8.33 nM 0.35% | 100 nM -0.23% | 833.33 nM -0.38% | 10000 nM -1.63%

C[C@@H]1CCN(C(=O)CC#N)C[C@@H]1N(C)c1ncnc2[nH]ccc12
inactive: 1 nM -0.74% | 8.33 nM 0.22% | 100 nM -0.47% | 833.33 nM -2.11% | 10000 nM -0.5%

NC(=O)c1nc(F)cnc1O [favipiravir]
inactive: 1 nM -4.88% | 8.33 nM -2.34% | 100 nM -0.79% | 833.33 nM 0.84% | 10000 nM -6.81%

c1ccc(C(O[C@@H]2CCCN(CCc3ccc4c(c3)OCO4)C2)c2ccccc2)cc1 [zamifenacin]
inactive: 1 nM 0.36% | 8.33 nM 3.7% | 100 nM 0.93% | 833.33 nM -1.42% | 10000 nM -1.64%

CCCCCCCCCCCC[N+](C)(C)CCOc1ccccc1 [domiphen]
inactive: 1 nM -2.49% | 8.33 nM -1.64% | 100 nM 0.17% | 833.33 nM 0.26% | 10000 nM -8.43%

O=C1c2ccccc2-n2c1nc1ccccc1c2=O [tryptanthrin]
inactive: 1 nM 3.12% | 8.33 nM -0.23% | 100 nM 0.33% | 833.33 nM 0.62% | 10000 nM 0.39%

COc1cc(C(=O)OCCCN2CCCN(CCCOC(=O)c3cc(OC)c(OC)c(OC)c3)CC2)cc(OC)c1OC [dilazep]
inactive: 1 nM 0.92% | 8.33 nM 1.04% | 100 nM -0.17% | 833.33 nM -1.09% | 10000 nM 4.8%

CN(C)CCc1c[nH]c2ccc(Cn3cncn3)cc12 [rizatriptan]
inactive: 1 nM -0.4% | 8.33 nM 0.07% | 100 nM -1.66% | 833.33 nM -0.7% | 10000 nM -1.6%

COc1ccc(NC(=O)c2ccc(-c3ccc(-c4noc(C)n4)cc3C)cc2)cc1OCCN(C)C
inactive: 1 nM -0.44% | 8.33 nM -0.62% | 100 nM -0.42% | 833.33 nM -0.17% | 10000 nM 5.11%

COC(=O)C1=C(C)N(C)C(C)=C(C(=O)OC)C1c1ccc(C(F)(F)F)cc1
inactive: 1 nM 1.98% | 8.33 nM -2.17% | 100 nM 0.85% | 833.33 nM 2.1% | 10000 nM 8.02%

CC(C(=O)O)c1ccc2c(c1)[nH]c1ccc(Cl)cc12 (stereo not given) [carprofen]
inactive: 1 nM 4.44% | 8.33 nM 2.85% | 100 nM -6.45% | 833.33 nM 4.46% | 10000 nM 3.76%

NC(=O)C[S+]([O-])C(c1ccccc1)c1ccccc1 (stereo not given)
inactive: 1 nM -2.5% | 8.33 nM -3.65% | 100 nM -0.185% | 833.33 nM -1.01% | 10000 nM -3.77%

Cc1cc(C)c(NC(=O)N(Cc2ccc3c(c2)Cc2ccccc2-3)C2CCCCCC2)c(C)c1
inactive: 1 nM 0.2% | 8.33 nM 0.24% | 100 nM 1.89% | 833.33 nM 3.17% | 10000 nM -1.02%
